# Test results published in the supplement of paper PMC3414501.
# Where a name gives a salt, the structure may show the parent alone.
# Tests used:
# [1] = tested on: S. cerevisiae SK1 pCDA2-eGFP (USY613), sporulating; experiment: CDA2-GFP sporulation assay sensitivity score (z-score vs DMSO controls); higher = stronger inhibition of sporulation, active = hit call of the paper;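 also: active if sensitivity score above 5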
# [2] = tested on: S. cerevisiae NKY1551 his4x/his4B, sporulating; experiment: HIS4 meiotic recombination assay sensitivity score (z-score vs DMSO controls); higher = stronger inhibition of sporulation/recombination, active = hit call of the paper;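 also: active if sensitivity score above 5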
# [3] = tested on: S. cerevisiae AD1-9 (efflux-pump deficient), vegetative growth in YPD; experiment: growth sensitivity score (doubling time z-score vs DMSO controls); higher = slower growth, strongly negative scores also mark growth inhibition (complete suppression), active = hit call of the paper
# In short: (§1)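 Rich medium in microtiter plates was seeded with Saccharomyces cerevisiae strains BY4741 and AD1-9 at an OD600 of 0.065, and compounds were added as a 1:100 dilution of DMSO stock. A Tecan GENios reader recorded optical density every 15 min for 24 hours, with eight solvent-only wells in each experiment. Average doubling time was the time to reach a set generation point divided by generation number. The growth sensitivity score was the compound mean minus the solvent-only mean, divided by the solvent-only standard deviation.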
# [4] = tested on: S. cerevisiae BY4741 (wild-type), vegetative growth in YPD; experiment: as above
# In short: as §1
Structure (SMILES),CDA2-GFP sporulation assay sensitivity score [1],HIS4 meiotic recombination assay sensitivity score [2],growth sensitivity score [3],growth sensitivity score [4]
"CN1CC(=O)N2[C@H](c3ccc4c(c3)OCO4)c3[nH]c4ccccc4c3C[C@@H]2C1=O [Tadalafil] (stock concentration (mM, diluted 1:100): 10)",-4.01 (inactive),-0.28 (inactive),-2.54,-1.71 (inactive)
"O=C(O)C[C@H](O)C[C@H](O)/C=C/c1c(C2CC2)nc2ccccc2c1-c1ccc(F)cc1 [Livalo] (stock concentration (mM, diluted 1:100): 5)",0.3 (inactive),-3.02 (inactive),32.2 (active),15.7 (active)
"CCC1=C(C)CN(C(=O)NCCc2ccc(S(=O)(=O)NC(=O)N[C@H]3CC[C@H](C)CC3)cc2)C1=O [Glimepiride] (stock concentration (mM, diluted 1:100): 7.7)",0.5 (inactive),1.27 (inactive),1.1 (inactive),-0.03 (inactive)
"CNCC[C@H](Oc1cccc2ccccc12)c1cccs1 [Duloxetine hydrochloride] (stock concentration (mM, diluted 1:100): 8.9)",16.3 (active),7.17 (active),33.3 (active),21.8 (active)
"Nc1nc2ccc(Cl)cc2c2nc(-c3ccco3)nn12 (stock concentration (mM, diluted 1:100): 10)",-3.14 (inactive),-0.12 (inactive),17.6 (active),5.26 (active)
"CCC1=C[C@H]2CN(C1)Cc1c([nH]c3ccccc13)[C@@](C(=O)OC)(c1cc3c(cc1OC)N(C)[C@H]1[C@@](O)(C(=O)OC)[C@H](OC(C)=O)[C@]4(CC)C=CCN5CC[C@]31[C@@H]54)C2 [Vinorelbine bitatrate] (stock concentration (mM, diluted 1:100): 7.2)",1.77 (inactive),-0.36 (inactive),-3.29,-1.83 (inactive)
